Test results from PubChem BioAssay (NCI).
About 83,000 compounds went through this panel and 20% of them were active in at least one assay; those are over-represented in the sample as a whole.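 Negative percent growth values reflect cell death: -40 means 40% of the cells present at the start died, and -100 means all died.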 Active and inactive are the calls of the source. How the source made its calls: active means growth percent below 10; inactive means the rest.

What follows are compounds tested on MDA-MB-468 breast (assay: NCI-60 one-dose screen, 48 h (100 = growth as untreated, 0 = no growth, -100 = all killed)). Conditions: 10 µM unless noted.
For `Cc1ncc(C#N)c(N)n1`, the growth was 89.3% (inactive).
In the case of `COc1cc(/C=C/C(=O)/C=C/c2cc(OC)c3c(c2)OCO3)cc2c1OCO2`, the growth is reported as 76.2% (inactive).
For `COc1cc2cc(c1Cl)N(C)C(=O)C[C@H](OC(=O)[C@H](C)N(C)C(=O)CCS)C[C@]1(C)O[C@H]1[C@H](C)[C@@H]1C[C@@](O)(NC(=O)O1)[C@H](OC)/C=C/C=C(\C)C2`, the growth was 42% (inactive).
For `COc1cc(NCCCCC(C)N)c2nccc(C)c2c1` (stereo not drawn), the growth was 10.6% (inactive).
`COc1ccc2[nH]c(C(=O)OCc3ccc4cccc(O)c4n3)cc2c1` was tested, and the growth was -70.8% (active).
In the case of `CC(C)=CCC[C@](C)(O)[C@H]1CC[C@]2(C)[C@@H]1CC[C@@H]1[C@@]3(C)CC[C@H](OC(=O)CCC(=O)O)C(C)(C)[C@@H]3CC[C@]12C`, the growth is reported as 30.5% [100 µM] (inactive).
With `O=C(Nc1ccc(Cl)c([N+](=O)[O-])c1)Nc1nc2ccccc2s1` the growth was 40.6% (inactive).
For `O=C(/C=C/c1ccc(C(F)(F)F)cc1)c1ccc(Nc2nc(NCCO)nc(NCCO)n2)cc1`, the growth was 19.9% (inactive).
With `CC(=O)Nc1ccc(/C=C2\SC(=S)N(/C=C(\C(C)=O)C(N)=O)C2=O)cc1` the growth was 108% (inactive).
In the case of `CCOc1ccc(C(CN2CCOCC2)C(C)=O)cc1OC` (stereo not drawn), the growth is reported as 13.9% (inactive).
With `COc1ccc(-c2nnc(NC(=O)CN3CCN(c4cc5c(cc4F)c(=O)c(C(=O)O)cn5C4CC4)CC3)s2)cc1OC` the growth was 93% (inactive).
With `CC(C)c1ccc(C(=O)Nc2sc3c(c2C(N)=O)CCC(=O)C3)cc1` the growth was -47.6% (active).
In the case of `CN(C=O)c1ccccc1`, the growth is reported as 87.3% (inactive).
